Test results taken from the supplement of paper PMC13380429.

Assays:
[1] = test system: Vero E6 infected with SARS-CoV-2; experiment: morphology score (similarity to uninfected cells); higher = more like uninfected cells; settings: 24 h
[2] = test system: Vero E6 infected with SARS-CoV-2; experiment: SARS-CoV-2 infection rate relative to infected DMSO; higher = more infection, active = 60 or less; settings: 24 h

Compound | morphology score [1] | SARS-CoV-2 infection rate [2]
O=C(O)CC1CC(c2ccccc2)=NO1 (stereo unspecified) (10 µM) | -0.0313 | 116% (inactive)
CO[C@@]1(NC(=O)CSC[C@@H](N)C(=O)O)C(=O)N2C(C(=O)O)=C(CSc3nnnn3C)CS[C@@H]21 [cefminox] (10 µM) | 0.045 | 115% (inactive)
CC[C@@H]1C(=O)OC[C@@H]1Cc1cncn1C [pilocarpine] (10 µM) | -0.105 | 110% (inactive)
CCOC(=O)[C@@H](N)Cc1ccc(-c2cc(O[C@H](c3ccc(Cl)cc3-n3ccc(C)n3)C(F)(F)F)nc(N)n2)cc1 [telotristat-ethyl] (10 µM) | 0.343 | 95.5% (inactive)
N=C(N)c1ccc(OCCCCCOc2ccc(C(=N)N)cc2)cc1 [pentamidine] (10 µM) | 0.104 | 109% (inactive)
CCOC(=O)[C@H](CCc1ccccc1)N[C@@H](C)C(=O)N1Cc2ccccc2C[C@H]1C(=O)O [quinapril] (10 µM) | -0.145 | 109% (inactive)
CN1[C@@H]2C[C@@H](OC(=O)[C@H](CO)c3ccccc3)C[C@H]1[C@@H]1O[C@@H]12 (10 µM) | 0.141 | 97.5% (inactive)
Cc1cc(SCc2sc(-c3ccc(C(F)(F)F)c(F)c3)nc2C)ccc1OCC(=O)O (10 µM) | 0.143 | 99.5% (inactive)
OC[C@H]1O[C@@H](O[C@@H]2[C@@H](CO)OC(O)(CO)[C@H]2O)[C@H](O)[C@@H](O)[C@H]1O (mixture of isomers) [lactulose] (10 µM) | -0.0368 | 97.5% (inactive)
Nc1nc(-c2ccc(Cl)c(Cl)c2)c(-c2ccncc2)s1 (10 µM) | 0.37 | 99.5% (inactive)
CCCc1nc(C(C)(C)O)c(C(=O)OCc2oc(=O)oc2C)n1Cc1ccc(-c2ccccc2-c2nnn[nH]2)cc1 [olmesartan-medoxomil] (10 µM) | -0.0296 | 116% (inactive)
CC(=O)N1CC[N+](C)(C)CC1 [4-acetyl-1,1-dimethylpiperazinium] (10 µM) | 0.103 | 88.5% (inactive)
CC(=O)Nc1ccc(C(=O)NC(C)(C)C)cc1 (10 µM) | 0.0601 | 106% (inactive)
COc1ccc(C(=O)/C(Cc2cc(OC)c(OC)c(OC)c2)=C(\C(=O)O)c2ccc3c(c2)OCO3)cc1 (10 µM) | 0.489 | 69% (inactive)
c1ccc(-c2n[nH]c3c2oc2ccccc23)cc1 (10 µM) | 0.0627 | 98.5% (inactive)
CO/N=C(\C(=O)N[C@@H]1C(=O)N2C(C(=O)O)=C(CSc3nc(C)c(CC(=O)O)s3)CS[C@H]12)c1csc(N)n1 [cefodizime] (10 µM) | 0.129 | 101% (inactive)
CCN(CCNC(=O)Nc1ccccc1Br)c1cccc(C)c1 (10 µM) | -0.0408 | 112% (inactive)
O=c1c2ccccc2nc2n1CCc1c-2[nH]c2ccccc12 [rutaecarpine] (10 µM) | 0.246 | 105% (inactive)
CCOC(=O)c1c(/C(C#N)=C\N)c2ccc(Cl)c(Cl)c2n1C (10 µM) | -0.0335 | 105% (inactive)
Cc1ccc(Cl)c(Nc2ccccc2C(=O)O)c1Cl [meclofenamic-acid] (10 µM) | 0.0323 | 108% (inactive)
CCN(CC)CCCC(C)Nc1ccnc2cc(Cl)ccc12 (stereo unspecified) [chloroquine] (10 µM) | 0.554 | 57.5% (active)
O=C1CN=C(c2cccc(Br)c2)c2oc3ccccc3c2N1 (10 µM) | 0.0252 | 95.5% (inactive)
N=C(N)NN=C1C=CC(=NNC(N)=S)C=C1 [ambazone] (10 µM) | 0.129 | 104% (inactive)
CC[C@H](CO)Nc1nc(Nc2cccc(-c3ccccn3)c2)c2ncn(C(C)C)c2n1 (10 µM) | -0.214 | 116% (inactive)
C=C[C@@H]1C[C@]1(NC(=O)[C@@H]1C[C@@H](Oc2ncc(OC)c3ccc(Cl)cc23)CN1C(=O)[C@@H](NC(=O)OC(C)(C)C)C(C)(C)C)C(=O)NS(=O)(=O)C1CC1 [asunaprevir] (10 µM) | 0.192 | 85% (inactive)
CC(=O)Nc1ccc(C(=O)Nc2ccccc2N)cc1 [tacedinaline] (0.833333 µM) | -0.0863 | 110% (inactive)
CN(C)[C@@H](CCOc1cccc2ccccc12)c1ccccc1 [dapoxetine] (10 µM) | 0.467 | 76% (inactive)
O=C(CCCN1CCC(O)(c2ccc(Cl)cc2)CC1)c1ccc(F)cc1 [haloperidol] (10 µM) | -0.0179 | 114% (inactive)
